Assay results: publication PMC4552634, “A New Set of Chemical Starting Points with Plasmodium falciparum Transmission-Blocking Potential for Antimalarial Drug Discovery” (PLoS ONE, 2015)
Out of some 13,000 compounds screened, about 3,200 (25%) showed an effect of 50% or more. The list shows a part of the results.

test system: P. falciparum stage V gametocytes; set-up: BacTiter-Glo ATP luminescence viability of purified stage V gametocytes in 384-well plates, per cent inhibition versus DMSO; conditions: 48 h, 5 µM; inhibitor

| SMILES | % Inhibition [%] |
| --- | --- |
| CCOc1ccc(NC(=O)c2ccc(CN3CCCN(Cc4cccc(O)c4)CC3)cc2)cc1 [TCMDC-136436] | 8.028 |
| Clc1ccc(OCCC2CCN(CCCCCCN3CCCCC3)CC2)cc1Cl [TCMDC-138982] | 100.1 |
| CN(C)CCOc1ccnc2ccc(NC(=O)Cc3ccc(-c4ccncc4)c4ccccc34)cc12 [TCMDC-139162] | 6.193 |
| CCOc1ccccc1CNc1nccc(NCc2ccccc2OC)n1 [TCMDC-135119] | 40.21 |
| O=C(Nc1ccccc1O)C1CCN(c2ncnc3cc(-c4ccc(F)cc4)sc23)CC1 [TCMDC-124822] | -65.25 |
| O=C(Nc1ccccc1-c1nc2ccccc2s1)C(Cl)(Cl)Cl [TCMDC-123676] | 7.005 |
| COc1cc(F)c2ncc(Cl)c(CCN3CCC(NCc4ccc5c(c4)NC(=O)CS5)CC3)c2c1 [TCMDC-135620] | 12.4 |
| O=C(N[C@@H](Cc1ccccc1)C(=O)NCCN1CCOCC1)c1ccc(O)c(-c2ccc(Cl)c(Cl)c2)c1 [TCMDC-140851] | 14.71 |
| Cc1noc(-c2ccccc2)c1NC(=O)N1CCN(CCCCCCNC(=O)/C=C/c2ccc(Cl)c(Cl)c2)CC1 [TCMDC-135892] | 75.05 |
| CC(C)CCN(Cc1cncn1Cc1cccc(C(F)(F)F)c1)C(=O)c1cncc(-c2ccccc2)c1 [TCMDC-132458] | 37.01 |
| COC(=O)C1=CNC=C(C(=O)OC)C1c1ccc(Cl)c([N+](=O)[O-])c1 [TCMDC-125154] | -60.53 |
| CC(C)C[C@@H](C(=O)N[C@H](C(=O)Nc1nccs1)C(C)(C)C)[C@H](CCC(F)(F)F)N(O)C=O [TCMDC-138178] | 1.039 |
| COC(=O)c1ccc(CC(C)NCC(O)c2ccc(Cl)c(Cl)c2)cc1 (stereo not drawn) [TCMDC-131431] | 21.35 |
| CCCCOc1ccc(C(=O)C(CCC(CNC(C)(C)C)C(=O)c2ccc(OCCCC)cc2)CNC(C)(C)C)cc1 (stereo not drawn) [TCMDC-124120] | 110.6 |
| Cc1ccc(-c2noc(=O)n2CC(=O)Nc2ccccc2-c2ccccc2)cc1 [TCMDC-123570] | 15.39 |
| O=C(CSc1nccn1Cc1ccco1)Nc1cc(C(F)(F)F)ccc1Cl [TCMDC-125134] | 10.58 |
| COc1ccc2nccc(NCC3(O)CCN(CC(O)c4ccc5c(c4)NC(=O)CS5)CC3)c2n1 (stereo not drawn) [TCMDC-141462] | 18.04 |
| O=C(Cn1c(SCc2cccc(F)c2F)cc(=O)c2ccccc21)N(CCCn1ccnc1)Cc1ccc(-c2ccc(C(F)(F)F)cc2)cc1 [TCMDC-141467] | 68.26 |
| CC1CN(c2cnn(Cc3cccc(NC(=O)Nc4ccc(-c5ccccc5)cc4)c3)c(=O)c2Cl)CC(C)N1 (stereo not drawn) [TCMDC-141935] | -13.22 |
| O=C(/C=C/c1ccc(Cl)c(Cl)c1)N1CCC(NCc2c[nH]c3ccccc23)CC1 [TCMDC-134197] | -0.4755 |
| N#Cc1cccc(Nc2cc(C(F)(F)F)nc(Nc3ccccc3)n2)c1 [TCMDC-133458] | 7.387 |
| Oc1c(Br)cc2oc3c(c2c1CNCc1ccccc1)CCCC3 [TCMDC-124248] | 19.71 |

| SMILES | % Inhibition [%] |
| --- | --- |
| CCOC(=O)c1ccc(NC(=O)Nc2cccc(-c3ccc(-c4nc5ccc(C(F)(F)F)cc5[nH]4)cc3)c2)cc1 [TCMDC-133261] | -31.99 |
| Cc1cc(NC(=O)Nc2ccc3nc(C)oc3c2)c2cc(Cl)ccc2n1 [TCMDC-140076] | 38.43 |
| Cc1cc2ccc(-c3cccc(CN)c3)cc2nc1N [TCMDC-137624] | 65.41 |
| O=C(Nc1ccc2nccc(N3CCN4CCC[C@H]4C3)c2c1)c1ccc(Cl)c(Cl)c1 [TCMDC-139628] | 19.58 |
| CCCN(C(=O)c1ccccc1C)c1nnc(-c2cccc(C)c2)s1 [TCMDC-124387] | 20.16 |
| O=C(Nc1ccc2c(c1)CCN2C1CCN(Cc2csc3ccccc23)C1)c1ccco1 (stereo not drawn) [TCMDC-135069] | 39.32 |
| Cc1cc(N[C@@H](CC(C)C)C(=O)NCCc2ccccc2)nc(NCCc2ccc(F)cc2)n1 [TCMDC-134796] | 48.22 |
| O=C(Nc1cccc(F)c1)N[C@H]1CCN(CCCCCNC(=O)C2CC2c2ccc(Cl)c(Cl)c2)C1 (stereo partly drawn) [TCMDC-136261] | -0.7596 |
| CC(C)N(Cc1cnc2nc(N)nc(N)c2n1)c1ccc(Cl)c(Cl)c1 [TCMDC-137675] | 8.837 |
| Cc1nc2c(Nc3nc(-c4ccncc4)cs3)ncnc2n1-c1ccccc1Cl [TCMDC-136288] | 72.25 |
| Oc1ccc(CCNc2nc(NCCCOc3cccc(-c4ccccc4)c3)nc(N3CCNCC3)n2)cc1 [TCMDC-134043] | -9.264 |
| CCN(CC)CCCN(C(=O)Nc1ccc(C#N)cc1)c1nc(-c2ccc(F)cc2)cs1 [TCMDC-136664] | -0.5138 |
| CN(C)Cc1ccc(-c2cc3c(Nc4ccc(OCc5cccc(F)c5)c(Cl)c4)ncnc3s2)[nH]1 [TCMDC-135468] | 11.16 |
| CN1CCC(C(=O)Nc2ccc(-c3cccc(-c4nc5ccc(F)cc5[nH]4)c3)cc2)CC1 [TCMDC-132180] | 28.01 |
| Cc1cc(N2CCCC2)nc(Nc2ccc(NC(=O)Nc3ccccc3)cc2)n1 [TCMDC-124705] | -12.69 |
| O=C(/C=C/c1ccc(Cl)c(Cl)c1)NCCCCCCN1CCCN(C(=O)Nc2ccc(F)c(F)c2)CC1 [TCMDC-135938] | -42.76 |
| O=S(=O)(c1ccc(Oc2ccccc2)cc1)N(CCC(O)(C(F)(F)F)C(F)(F)F)Cc1cccc(O)c1 [TCMDC-133480] | 74.25 |
| Cc1ccc(F)cc1S(=O)(=O)N1CCCCC(c2ccc(C(F)(F)F)cc2)=N1 [TCMDC-134531] | -12.63 |
| COc1cc2ccccc2c(CON2C(N)=NC(N)=NC2(C)C)c1OC [TCMDC-131792] | 17.71 |
| Cc1cccc(Cn2c(C(N)=O)nn(-c3ccc([N+](=O)[O-])cc3C#N)c2=S)c1 [TCMDC-134720] | 78.61 |
| CC(=O)NCCNc1nccc(N2CCc3ncnc(Nc4ccc(OCc5cccc(F)c5)c(Cl)c4)c3C2)n1 [TCMDC-135392] | 4.041 |
| COc1cc(NC(=O)c2ccc3c(=O)n(Cc4ccccc4)c(=S)[nH]c3c2)cc(OC)c1OC [TCMDC-123804] | 26.78 |

| SMILES | % Inhibition [%] |
| --- | --- |
| CCOc1cc(Cc2cnc(N)nc2N)cc(OCC)c1-n1cccc1 [TCMDC-137295] | 0.7486 |
| CC(C)N1CCN(C(CN2CCN(CCCOc3ccccc3-c3ccccc3)CC2)c2ccc(F)cc2)CC1 (stereo not drawn) [TCMDC-135499] | 44.69 |
| O=C(/C=C/c1ccc(Cl)c(Cl)c1)NCCCCCN1CCC(NC(=O)c2ccc(F)c(F)c2)CC1 [TCMDC-135838] | -28.53 |
| O=[N+]([O-])c1ccc(NC(=NCCOc2ccccc2)Nc2ccccc2Br)c(O)c1 [TCMDC-139982] | 18.66 |
| Cc1ccc(-c2cc(C(=O)Nc3ccc(S(=O)(=O)N(C)Cc4ccccc4)cc3)[nH]n2)c(O)c1 [TCMDC-125181] | -25.99 |
| Cc1cc(OCCCN2CCC(NS(=O)(=O)c3ccc(Cl)c(Cl)c3)C2)c2ccccc2n1 (stereo not drawn) [TCMDC-136282] | -6.813 |
| COc1cc(OC)cc(C(=O)Nc2nc(-c3ccc(NC(=O)c4ccccc4)cc3)cs2)c1 [TCMDC-125112] | -27.73 |
| O=C(Nc1ccc(-c2nc3ccccc3[nH]2)cc1)c1cnc(Cl)c(Cl)c1 [TCMDC-125109] | -47.86 |
| COc1ccccc1-c1nc2c(ccc3nc(N)nc(N)c32)[nH]1 [TCMDC-137976] | 123.3 |
| Cc1cccc2nc(-c3cccc(-c4ccc(CNCCCN5CCCC5=O)cc4)c3)[nH]c12.O=C(O)C(F)(F)F [TCMDC-132753] | 7.956 |
| CCc1cn2c3c(cc(C(=O)N[C@@H](Cc4ccccc4)[C@H](O)CNC(C)C)cc13)N(C)S(=O)(=O)C2 [TCMDC-135401] | -18.09 |
| COc1cc2nc(N3CCC(CNC(=O)c4ccc(-c5ccc(C(=O)N(C)C)cc5O)cc4)CC3)nc(N)c2cc1OC [TCMDC-138752] | 72.56 |
| COc1cc(CC2c3cc(O)c(Cl)cc3CCN2C)c(OC)cc1C (stereo not drawn) [TCMDC-137434] | 71.2 |
| CC(=O)Oc1c(C2CCN(CCCCNC(=O)c3ccc(NC(=O)c4ccc(Cl)cc4)cc3)CC2)ccc2ccccc12 [TCMDC-138657] | 89.12 |
| O=C(Nc1ccc(Cl)c(Cl)c1)N1CCc2ccc(OCCCN3CCCCC3)cc2CC1 [TCMDC-141755] | 13.17 |
| CCn1c(-c2nonc2N)nc2c(-c3cccc(NC(=O)Nc4ccc5c(c4)CCC5)c3)ncc(OCCCN)c21 [TCMDC-136191] | 95.55 |
| O=C(Nc1ccccc1)N(Cc1ccc(-c2cccc(CNCc3ccc4c(c3)OCO4)c2)cc1)C1CCN(Cc2ccccc2)CC1 [TCMDC-140603] | 101.1 |
| CCCCNC(=O)c1cc(CNC2CCCCC2)ccc1-c1cccc(CNCc2ccc(-c3ccccc3)cc2)c1 [TCMDC-139614] | 92.13 |
| c1cc(Nc2nccc(-c3cnn4ncccc34)n2)cc(-c2cnco2)c1 [TCMDC-138684] | -9.488 |
| CC(C)(C)c1nn(-c2ccccc2)c2[nH]c(=O)c(CNCCc3ccccc3)cc12 [TCMDC-125381] | 14.37 |
| CNC(=O)c1cnc(Nc2ccc(OCC(O)CN(C)C)cc2)nc1Nc1cccc(Br)c1 (stereo not drawn) [TCMDC-141388] | 25.03 |
| Cc1ccc(CN2CCCN(Cc3cccc(NC(=O)c4ccc(Cl)c(Cl)c4)c3)CC2)cc1 [TCMDC-141835] | 80.74 |
